{"source": "PubChem BioAssay (NCI)", "note": "Compounds without any hit were thinned out: in the full panel of roughly 79,000, 15% have a hit. Unmarked numbers belong to inactive results. The source made the active and inactive calls. Cut-off read from the data, not from the text of the source: active = growth inhibition above about 70%; inactive = the rest.", "data": [{"experiment": "NCI Yeast Anticancer Drug Screen. Data for the rad50 strain (AID 155);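 note: 0% = growth of vehicle-only cultures of the same strain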", "conditions": "S. cerevisiae rad50 strain growth inhibition; at 50.0 µM; stronger effect = higher value", "in_short": "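Relative growth inhibition (compound vs vehicle) was measured in yeast with a defined repair-gene alteration.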", "values": [{"smiles": "CSc1nc(=O)cc(N)n1C", "growth inhibition": "1.65%"}, {"smiles": "CCOC(=O)C(NC(=O)Cc1ccccc1)C(=O)OCC", "growth inhibition": "10.8%"}, {"smiles": "COc1ccc(C(=O)C(CN(C)C)CN(C)C)cc1OC", "growth inhibition": "30.6%"}, {"smiles": "CS(=O)(=O)/C=C/c1ccccc1", "growth inhibition": "-19.4%"}, {"smiles": "Clc1ccc2sc3c(c2c1)CCNC3", "growth inhibition": "2.8%"}, {"smiles": "CCS(=O)(=O)c1ccc(NC(=O)OC2CCCCCC2)cc1", "growth inhibition": "-2.65%"}, {"smiles": "CC(C)c1ccc(C(O)C2CC2)cc1", "note": "(stereo not given)", "growth inhibition": "-14.3%"}, {"smiles": "Nc1ccc(C(=O)CC(=O)c2cccc([N+](=O)[O-])c2)cc1", "growth inhibition": "26.4%"}, {"smiles": "CC(C)(Cc1ccc(Cl)cc1)NC(N)=O", "growth inhibition": "-35.5%"}, {"smiles": "CSc1ccc(NC(=O)Nc2ccc(Cl)cc2C(=O)c2ccccc2)cc1", "growth inhibition": "96.5% (active)"}, {"smiles": "Cc1nc2c(cc1C(=O)N/N=C/c1ccc([N+](=O)[O-])cc1)c(=O)n(C)c(=O)n2C", "growth inhibition": "-33.4%"}, {"smiles": "CC#Cc1c(C#CC)c(OC)c2c(c1OC)C(=O)c1ccccc1C2=O", "growth inhibition": "-20.9%"}, {"smiles": "CN(C)c1ccc(/C=N\\NC(=S)Nc2ccc3cn[nH]c3c2)cc1", "growth inhibition": "20.9%"}, {"smiles": "CNc1nc2c(s1)c1c(O)c3c(O)c(C)c4c(c32)C(=O)C(C)(O/C=C/C(OC)C(C)C(OC(C)=O)C(C)C(O)C(C)C(O)C(C)/C=C/C=C(/C)C(=O)N1)O4", "note": "(stereo not given)", "growth inhibition": "14.1%"}, {"smiles": "Nc1nc2ccc([N+](=O)[O-])cc2s1", "growth inhibition": "6.15%"}, {"smiles": "O=S(Nc1ccc(Br)cc1)c1ccccc1", "note": "(stereo not given)", "growth inhibition": "-3.5%"}, {"smiles": "O=C(CNC(=O)C(CO)NC(=O)OCc1ccccc1)OCc1ccccc1", "note": "(stereo not given)", "growth inhibition": "12.4%"}, {"smiles": "Fc1ccc(-c2ccc(Br)cc2)cc1", "growth inhibition": "3.95%"}, {"smiles": "CCNC(=O)CCN(C(=O)O)S(=O)(=O)c1ccc(NC(=O)c2ccccc2)cc1", "growth inhibition": "-23.2%"}, {"smiles": "COc1cc(NCc2c(O)ccc3ccccc23)c2ncccc2c1", "growth inhibition": "46.1%"}, {"smiles": "O=C(CS(=O)(=O)Cc1ccccc1)N1CCOCC1", "growth inhibition": "-9.4%"}, {"smiles": "O=C(/C=C/c1ccc(O)cc1)c1cc(O)cc(O)c1", "growth inhibition": "16.9%"}, {"smiles": "CNC(=O)/C(=C\\c1ccccc1)NC(C)=O", "growth inhibition": "9%"}, {"smiles": "c1ccc(SCc2ccc3c(c2)OCO3)cc1", "growth inhibition": "27.4%"}, {"smiles": "CNc1ccc(C(=O)O)cc1C(F)(F)F", "growth inhibition": "-0.35%"}, {"smiles": "O=c1[nH]cnc2c1ncn2C1CCC(CO)O1", "note": "(stereo not given)", "growth inhibition": "-11%"}, {"smiles": "CC(C)C1=CC2=CCC3C(C)(COC(=O)CSC(C)(C)C)CCCC3(C)C2CC1", "note": "(stereo not given)", "growth inhibition": "14.2%"}, {"smiles": "N#CC(CC(=O)c1ccccc1)c1ccccc1Cl", "note": "(stereo not given)", "growth inhibition": "17.2%"}, {"smiles": "c1ccc(C2=NCCc3cc4c(cc32)OCO4)cc1", "growth inhibition": "3.35%"}, {"smiles": "COc1ccc(CC(N)C(=O)N2CCCCC2)cc1", "note": "(stereo not given)", "growth inhibition": "8.45%"}, {"smiles": "COc1cc(-c2nnc3n2NC=C(C(=O)O)S3)cc(OC)c1OC", "growth inhibition": "6.75%"}, {"smiles": "CC(=O)O[C@]12CCCCCC1C1(O)C(O)CCCC[C@H]12", "note": "(stereo not given in full)", "growth inhibition": "10.2%"}, {"smiles": "COC(=O)c1ccccc1C1CN=NC12Cc1c(C)ccc(C)c1C2=O", "note": "(stereo not given)", "growth inhibition": "9.5%"}, {"smiles": "CC/C=N/Nc1cn[nH]c(=O)c1Cl", "growth inhibition": "-1.3%"}, {"smiles": "C=C1C(=O)OC2CCC3OC(C)(C)OC3C12", "note": "(stereo not given)", "growth inhibition": "6.2%"}, {"smiles": "CCC1N=C(N)N=C(N)N1c1ccc(Cl)c(Cl)c1", "note": "(stereo not given)", "growth inhibition": "16.2%"}, {"smiles": "CCCCn1c2nc(=O)n(C)c(=O)c-2cc2ccccc21", "growth inhibition": "29%"}, {"smiles": "COc1ccc([N+](=O)[O-])c(C(OC(C)=O)OC(C)=O)c1OC(C)=O", "growth inhibition": "4%"}, {"smiles": "CCCCCCCCCCC1SCC(=O)N1c1nncs1", "note": "(stereo not given)", "growth inhibition": "13.2%"}, {"smiles": "CC(=O)Nc1nc2ncc(CN(C(C)=O)c3ccc(C(=O)O)cc3)nc2c(=O)[nH]1", "growth inhibition": "-19.3%"}]}, {"experiment": "NCI Yeast Anticancer Drug Screen. Data for the mec2-1 strain (AID 157)", "conditions": "S. cerevisiae mec2-1 strain, at 50.0 µM, stronger effect = higher value", "in_short": "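Each compound was tested on mec2-1 yeast, a strain altered in DNA damage repair or cell cycle control. Growth inhibition is reported relative to vehicle.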", "values": [{"smiles": "CSc1nc(=O)cc(N)n1C", "growth inhibition": "-1.55%"}, {"smiles": "CCOC(=O)C(NC(=O)Cc1ccccc1)C(=O)OCC", "growth inhibition": "10.3%"}, {"smiles": "COc1ccc(C(=O)C(CN(C)C)CN(C)C)cc1OC", "growth inhibition": "9.55%"}, {"smiles": "CS(=O)(=O)/C=C/c1ccccc1", "growth inhibition": "-8.15%"}, {"smiles": "Clc1ccc2sc3c(c2c1)CCNC3", "growth inhibition": "0.1%"}, {"smiles": "CCS(=O)(=O)c1ccc(NC(=O)OC2CCCCCC2)cc1", "growth inhibition": "-2.25%"}, {"smiles": "CC(C)c1ccc(C(O)C2CC2)cc1", "note": "(stereo not given)", "growth inhibition": "-40.8%"}, {"smiles": "Nc1ccc(C(=O)CC(=O)c2cccc([N+](=O)[O-])c2)cc1", "growth inhibition": "20.4%"}, {"smiles": "CC(C)(Cc1ccc(Cl)cc1)NC(N)=O", "growth inhibition": "-73.7%"}, {"smiles": "CSc1ccc(NC(=O)Nc2ccc(Cl)cc2C(=O)c2ccccc2)cc1", "growth inhibition": "97.8% (active)"}, {"smiles": "Cc1nc2c(cc1C(=O)N/N=C/c1ccc([N+](=O)[O-])cc1)c(=O)n(C)c(=O)n2C", "growth inhibition": "-21.8%"}, {"smiles": "CC#Cc1c(C#CC)c(OC)c2c(c1OC)C(=O)c1ccccc1C2=O", "growth inhibition": "-29.3%"}, {"smiles": "CN(C)c1ccc(/C=N\\NC(=S)Nc2ccc3cn[nH]c3c2)cc1", "growth inhibition": "-10.9%"}, {"smiles": "CNc1nc2c(s1)c1c(O)c3c(O)c(C)c4c(c32)C(=O)C(C)(O/C=C/C(OC)C(C)C(OC(C)=O)C(C)C(O)C(C)C(O)C(C)/C=C/C=C(/C)C(=O)N1)O4", "note": "(stereo not given)", "growth inhibition": "13.8%"}, {"smiles": "Nc1nc2ccc([N+](=O)[O-])cc2s1", "growth inhibition": "-6.45%"}, {"smiles": "O=S(Nc1ccc(Br)cc1)c1ccccc1", "note": "(stereo not given)", "growth inhibition": "-0.35%"}, {"smiles": "O=C(CNC(=O)C(CO)NC(=O)OCc1ccccc1)OCc1ccccc1", "note": "(stereo not given)", "growth inhibition": "3%"}, {"smiles": "Fc1ccc(-c2ccc(Br)cc2)cc1", "growth inhibition": "3.4%"}, {"smiles": "CCNC(=O)CCN(C(=O)O)S(=O)(=O)c1ccc(NC(=O)c2ccccc2)cc1", "growth inhibition": "-14.8%"}, {"smiles": "COc1cc(NCc2c(O)ccc3ccccc23)c2ncccc2c1", "growth inhibition": "28.1%"}, {"smiles": "O=C(CS(=O)(=O)Cc1ccccc1)N1CCOCC1", "growth inhibition": "-13.3%"}, {"smiles": "O=C(/C=C/c1ccc(O)cc1)c1cc(O)cc(O)c1", "growth inhibition": "5.05%"}, {"smiles": "CNC(=O)/C(=C\\c1ccccc1)NC(C)=O", "growth inhibition": "-13.6%"}, {"smiles": "c1ccc(SCc2ccc3c(c2)OCO3)cc1", "growth inhibition": "1.4%"}, {"smiles": "CNc1ccc(C(=O)O)cc1C(F)(F)F", "growth inhibition": "-1.45%"}, {"smiles": "O=c1[nH]cnc2c1ncn2C1CCC(CO)O1", "note": "(stereo not given)", "growth inhibition": "14.6%"}, {"smiles": "CC(C)C1=CC2=CCC3C(C)(COC(=O)CSC(C)(C)C)CCCC3(C)C2CC1", "note": "(stereo not given)", "growth inhibition": "-2.25%"}, {"smiles": "N#CC(CC(=O)c1ccccc1)c1ccccc1Cl", "note": "(stereo not given)", "growth inhibition": "24.9%"}, {"smiles": "c1ccc(C2=NCCc3cc4c(cc32)OCO4)cc1", "growth inhibition": "0.7%"}, {"smiles": "COc1ccc(CC(N)C(=O)N2CCCCC2)cc1", "note": "(stereo not given)", "growth inhibition": "0.8%"}, {"smiles": "COc1cc(-c2nnc3n2NC=C(C(=O)O)S3)cc(OC)c1OC", "growth inhibition": "2.45%"}, {"smiles": "CC(=O)O[C@]12CCCCCC1C1(O)C(O)CCCC[C@H]12", "note": "(stereo not given in full)", "growth inhibition": "-23.6%"}, {"smiles": "COC(=O)c1ccccc1C1CN=NC12Cc1c(C)ccc(C)c1C2=O", "note": "(stereo not given)", "growth inhibition": "7%"}, {"smiles": "CC/C=N/Nc1cn[nH]c(=O)c1Cl", "growth inhibition": "0.1%"}, {"smiles": "C=C1C(=O)OC2CCC3OC(C)(C)OC3C12", "note": "(stereo not given)", "growth inhibition": "17.5%"}, {"smiles": "CCC1N=C(N)N=C(N)N1c1ccc(Cl)c(Cl)c1", "note": "(stereo not given)", "growth inhibition": "11.6%"}, {"smiles": "CCCCn1c2nc(=O)n(C)c(=O)c-2cc2ccccc21", "growth inhibition": "16.7%"}, {"smiles": "COc1ccc([N+](=O)[O-])c(C(OC(C)=O)OC(C)=O)c1OC(C)=O", "growth inhibition": "5.6%"}, {"smiles": "CCCCCCCCCCC1SCC(=O)N1c1nncs1", "note": "(stereo not given)", "growth inhibition": "0.75%"}, {"smiles": "CC(=O)Nc1nc2ncc(CN(C(C)=O)c3ccc(C(=O)O)cc3)nc2c(=O)[nH]1", "growth inhibition": "-8.6%"}]}]}
